Reference: PubChem BioAssay (NCI)
The panel holds about 83,000 compounds, 20% with a hit somewhere; the sample as a whole holds those more often.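 Values shown are percent growth following 48 h exposure of cells in 96-well plates to a single concentration of compound; below 10 was considered active.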 Values without a mark were called inactive. The source made the active and inactive calls.

Legend:
Test in all cases: NCI-60 one-dose screen, 48 h (100 = growth as untreated, 0 = no growth, -100 = all killed)
Details in all cases: 10 µM
[1] = test system: DU-145 prostate
[2] = test system: K-562 leukemia
[3] = test system: MALME-3M melanoma
[4] = test system: MDA-MB-231 breast
[5] = test system: RXF 393 renal
[6] = test system: SF-268 CNS
[7] = test system: SF-295 CNS
[8] = test system: SF-539 CNS
[9] = test system: UACC-257 melanoma
[10] = test system: M14 melanoma

Row | SMILES | growth [1] | growth [2] | growth [3] | growth [4] | growth [5] | growth [6] | growth [7] | growth [8] | growth [9] | growth [10]
1 | CCCCCCCCCCCCCCCCCCCC(=O)NCCc1c[nH]c2ccc(O)cc12 | 105% | 74.5% | 120% | 78% | 115% | 91.6% | 96.3% | 60.8% | 107% | –
2 | COc1ccccc1[C@H]1C(C(=O)c2ccc(O)cc2)C2(N[C@@H]1c1ccccc1)C(=O)Nc1ccc(Br)cc12 (some centres not stated) | 56% | 23.1% | 66.3% | 32.9% | 13.5% | 53.1% | 27.9% | 51.8% | 56.1% | 51.6%
3 | O=C1Nc2ccc(Cl)cc2/C1=C/c1cccc(OCc2ccccn2)c1 | 6.01% (active) | 0.86% (active) | -51.9% (active) | -50.8% (active) | -31.4% (active) | 4.23% (active) | -42.4% (active) | -64.4% (active) | -0.118% (active) | -50.5% (active)
4 | COc1cccc2nc(Nc3ccc(F)c(NC(=O)c4ccc(CN5CCN(C)CC5)c(C(F)(F)F)c4)c3)ccc12 | 6.64% (active) | -70.8% (active) | -91.3% (active) | -37.8% (active) | -27.1% (active) | 22.2% | -84% (active) | -93.6% (active) | -66.5% (active) | –
5 | N#Cc1c(Cl)nc(SCc2ccc(F)cc2)nc1-c1ccc(F)cc1 | 92.5% | 69.8% | 112% | 94.6% | 89.7% | 96.2% | 90% | 91.9% | 100% | 103%
6 | Cc1ccc([N+](=O)[O-])c(C(=O)Nc2ccc(-c3ccc4c(c3)NC(=O)/C4=C\c3ccc[nH]3)cc2)c1 | 10.5% | 28% | 55.5% | 55.1% | 87.4% | 14.2% | -65.3% (active) | 73.7% | 81.4% | 34.2%
7 | COc1ccc2c3nc4cc(C)c(C)cc4nc3n(CCN(C)C)c2c1 | -3.48% (active) | 3.09% (active) | -86% (active) | -10% (active) | -25.5% (active) | 27.8% | -59.4% (active) | -88.1% (active) | 10.5% | –
8 | CC(C)(C)Nc1nc2cc(Cl)c(Cl)cc2nc1S(C)(=O)=O | 57.2% | -5.97% (active) | -78.5% (active) | 26.7% | 6.24% (active) | 73.7% | 91.1% | 47.3% | 70.6% | 5.68% (active)
9 | O=C(CN1CCN(c2ncnc3c2cnn3-c2ccccc2)CC1)Nc1nncs1 | -96.1% (active) | 10.6% | -67.3% (active) | 29.7% | -71.3% (active) | -34.4% (active) | -31.4% (active) | -88.2% (active) | 54.3% | 4.82% (active)
10 | C=C(c1ccc(OC)c(N)c1)c1cc(C)nc2ccccc12 | 14.9% | 11.3% | 49.9% | 10.5% | 51.4% | 24.3% | 6.83% (active) | -34.2% (active) | 63.3% | 16%
11 | Brc1ccc(/C=C/c2n(Cc3ccc4ccccc4c3)c3ccccc3[n+]2Cc2ccc3ccccc3c2)cc1 | 3.53% (active) | -19.3% (active) | -87.8% (active) | -95.9% (active) | -83.1% (active) | -38.3% (active) | -65.4% (active) | -98.4% (active) | -40.3% (active) | -31.7% (active)
12 | N#Cc1c(NC(=O)c2ccc(C(F)(F)F)cc2C(F)(F)F)sc2c1CCC(=O)C2 | 23.9% | 2.16% (active) | -86.8% (active) | -74.4% (active) | -59% (active) | 27.1% | -21.7% (active) | -80.2% (active) | -64.8% (active) | -50.3% (active)
13 | O=C(Nc1ccc(F)c(Cl)c1)c1cc(-c2ccc(F)cc2F)ccc1O | 13.3% | 6.16% (active) | -28.6% (active) | -24.5% (active) | -16.6% (active) | 4.5% (active) | -82.1% (active) | -7.23% (active) | -13.5% (active) | 20%
14 | COc1cc2c(c(OC)c1OC)C(=O)CC(c1cccc(NC(=O)c3cccc(N)c3)c1)O2 (configuration not stated) | 83% | 47.5% | 78.8% | 68.3% | 100% | 81.7% | 92.8% | 95.3% | 93.4% | 96.5%
